Test systems include HCT-15 colon; HT29 colon; SNB-75 CNS; SNB-19 CNS; U251 CNS; PC-3 prostate; SK-MEL-5 melanoma; UACC-62 melanoma; LOX IMVI melanoma; SK-MEL-2 melanoma; EKVX NSCLC; SN12C renal; UO-31 renal; TK-10 renal; ACHN renal; CAKI-1 renal; A498 renal; CCRF-CEM leukemia; MOLT-4 leukemia; SK-MEL-28 melanoma.
Common to all, as to experiment: NCI-60 one-dose screen, 48 h (100 = growth as untreated, 0 = no growth, -100 = all killed)
Common to all, as to settings: 10 µM unless noted

About 83,000 compounds went through this panel and 20% of them were active in at least one assay; those are over-represented in the sample as a whole.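 Compound tested at a single concentration for 48 hours in 96-well plates; a percent growth value below 10 was scored as active.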 A number with no mark means an inactive call. Active and inactive are the calls of the source.

`COc1cc2c(c(OC)c1OC)CCC(c1cccc(C(=O)Nc3ccc(Br)cc3)c1)O2` (stereo unspecified): the growth is 61% in the test with HCT-15 colon; 65.7% in the test on HT29 colon; 61.8% in the test on SNB-75 CNS; 65.8% in the test with SNB-19 CNS; 75.5% in the test with U251 CNS; 39.4% in the test on PC-3 prostate. Besides, the growth with SK-MEL-5 melanoma was 55%; in the test with UACC-62 melanoma, 53%; in the test on LOX IMVI melanoma, 65.2%; in the test on SK-MEL-2 melanoma, 46.4%; in the test with EKVX NSCLC, 60.5%; in the test on SN12C renal, 47.1%. For the same compound, the growth with UO-31 renal is 39.7%; with TK-10 renal, 77.4%; in the test with ACHN renal, 67.9%; in the test with CAKI-1 renal it was 73.6%; in the test with A498 renal it was -3.18% (active); with CCRF-CEM leukemia it was 53.3%. Also, in the test with MOLT-4 leukemia, the growth is 25.1%.
On to `C[C@H](c1nc2ccc(C#N)cc2[nH]1)[C@H]1CC[C@H]2[C@@H]3CCC4=CC(=O)CC[C@]4(C)[C@H]3CC[C@]12C`, for which the growth in the test with HCT-15 colon was 44.7%; with HT29 colon, 32.9%; in the test with SNB-75 CNS, 75.7%; with SNB-19 CNS it was 71.6%; with U251 CNS, 65.3%; with PC-3 prostate it was 28.5%. Further, the growth in the test on SK-MEL-5 melanoma is 50.4%; in the test with UACC-62 melanoma, 56.6%; in the test on LOX IMVI melanoma it was 71.7%; in the test on SK-MEL-2 melanoma, 84.9%; in the test on EKVX NSCLC it was 58.4%; in the test on SN12C renal, 69.5%. In addition, the growth is 51.8% in the test on UO-31 renal; 95.2% with TK-10 renal; 80.4% in the test on ACHN renal; 50.8% in the test on CAKI-1 renal; 14.5% with A498 renal; 46.5% with CCRF-CEM leukemia. In addition, the growth with MOLT-4 leukemia was 49.2%.
With `Cc1ccc(OCCOCCOCCOCCOCCOc2ccc(C)n(O)c2=S)c(=S)n1O`, the growth with HCT-15 colon is 29%; in the test with HT29 colon, 25.7%; in the test with SNB-75 CNS, 24.8%; with SNB-19 CNS it was 16.7%; in the test on U251 CNS, 12.3%; in the test with PC-3 prostate, 33.3%. Further, the growth was -32.3% (active) with SK-MEL-5 melanoma; -13.9% (active) in the test with UACC-62 melanoma; 3.58% (active) with LOX IMVI melanoma; 15.7% in the test on SK-MEL-2 melanoma; 13.1% with EKVX NSCLC; 8.41% (active) with SN12C renal. Besides, the growth with UO-31 renal is -26.1% (active); in the test on TK-10 renal it was 30.2%; in the test on ACHN renal it was 8.16% (active); in the test with CAKI-1 renal it was 7.97% (active); in the test on A498 renal, 20.4%; in the test on CCRF-CEM leukemia, 1.49% (active). Besides, the growth with MOLT-4 leukemia is 2.29% (active).
`S=c1ccnc[nH]1`: the growth in the test with HCT-15 colon is 103%; with HT29 colon it was 110%; with SNB-75 CNS, 120%; in the test with SNB-19 CNS, 102%; in the test on U251 CNS, 102%; in the test with PC-3 prostate, 100%. The growth was 109% with SK-MEL-5 melanoma; 102% with UACC-62 melanoma; 96.5% in the test with LOX IMVI melanoma; 144% with SK-MEL-28 melanoma; 96.6% in the test with SK-MEL-2 melanoma; 96.8% in the test with SN12C renal. Moreover, the growth with UO-31 renal is 82.5%; in the test on TK-10 renal, 127%; in the test on ACHN renal it was 99.4%; with CAKI-1 renal it was 104%; in the test on A498 renal, 112%; in the test with MOLT-4 leukemia, 107%.
Turning to `Cc1cc(O)cc(-c2nn(C)cc2-c2cc(N3CCOCC3)nc(-c3cccnc3)n2)c1`, the growth with HCT-15 colon was 22.7%; in the test with HT29 colon, 17.4%; in the test with SNB-75 CNS, 1.48% (active); in the test with SNB-19 CNS it was 33.8%; with U251 CNS, 21.5%; in the test on PC-3 prostate, 22.7%. Further, the growth in the test with SK-MEL-5 melanoma was 1.65% (active); with UACC-62 melanoma, 18.1%; in the test with LOX IMVI melanoma, 25.6%; in the test on SK-MEL-2 melanoma, 51.5%; in the test on EKVX NSCLC, 52.3%; with SN12C renal, 32.3%. Further, the growth in the test with UO-31 renal is 30.5%; with TK-10 renal it was 51.6%; with ACHN renal it was 37.9%; in the test on CAKI-1 renal it was 43.9%; in the test with A498 renal, -36.3% (active); in the test with CCRF-CEM leukemia it was 24.3%. In the test with MOLT-4 leukemia, the growth is 26.8%.
As to `COc1ccc(-c2cc(C(=O)N3N=C(c4ccc(N)cc4)CC3c3ccc(Cl)cc3)c3ccccc3n2)cc1` (stereo unspecified), the growth in the test with HCT-15 colon is 21.4%; with HT29 colon, -11.7% (active); with SNB-75 CNS, 5.79% (active); with SNB-19 CNS, 48.3%; in the test on U251 CNS, 15.2%; with PC-3 prostate, 26.1%. Further, the growth in the test on SK-MEL-5 melanoma was 25.9%; in the test on UACC-62 melanoma it was 38.3%; with LOX IMVI melanoma it was 33%; in the test with SK-MEL-2 melanoma, 20.1%; with EKVX NSCLC it was 41%; in the test with SN12C renal, 41%. For the same compound, the growth is 45.3% with UO-31 renal; 35.6% in the test with TK-10 renal; 43.6% in the test with ACHN renal; 28.3% in the test with CAKI-1 renal; -1.93% (active) in the test with A498 renal; 16.5% with CCRF-CEM leukemia. In addition, in the test on MOLT-4 leukemia, the growth was 20.5%.
As to `C#Cc1cccc(Nc2ncnc3cc(NC(=O)CCl)ccc23)c1`, the growth in the test with HCT-15 colon is -67.7% (active); in the test with HT29 colon, -65.5% (active); in the test on SNB-75 CNS it was -97.2% (active); in the test on SNB-19 CNS it was -70.8% (active); in the test on U251 CNS, -88.1% (active); in the test with PC-3 prostate, -64.9% (active). For the same compound, the growth was -93.9% (active) in the test with SK-MEL-5 melanoma; -68.6% (active) in the test with UACC-62 melanoma; -62.7% (active) with LOX IMVI melanoma; -61.5% (active) with SK-MEL-2 melanoma; -45.5% (active) with EKVX NSCLC; -78.1% (active) with SN12C renal. Besides, the growth was -91.5% (active) in the test on UO-31 renal; -91.5% (active) in the test with TK-10 renal; -95.9% (active) with ACHN renal; -82.4% (active) with CAKI-1 renal; 20.5% with A498 renal; -19.4% (active) with CCRF-CEM leukemia. In addition, the growth in the test on MOLT-4 leukemia was -16.4% (active).
Regarding `CSc1nc(-c2ccco2)c(C#N)c(=O)n1C`, the growth in the test with HCT-15 colon was 98.1%; with HT29 colon it was 113%; in the test with SNB-75 CNS, 89.3%; in the test on SNB-19 CNS, 93.7%; in the test on U251 CNS, 103%; in the test on PC-3 prostate, 94.4%. Besides, the growth in the test with SK-MEL-5 melanoma was 101%; in the test with UACC-62 melanoma, 99.5%; in the test with LOX IMVI melanoma, 97.2%; with SK-MEL-2 melanoma, 94.3%; with EKVX NSCLC it was 98.4%; in the test on SN12C renal, 110%. Also, the growth in the test with UO-31 renal was 112%; with TK-10 renal, 104%; with ACHN renal, 100%; with CAKI-1 renal, 89.2%; with A498 renal, 103%; in the test with CCRF-CEM leukemia, 88.7%. The growth in the test on MOLT-4 leukemia was 95.1%.

(Values after PubChem BioAssay (NCI).)
